In the library only some 3.6% were active in any assay of this set; here they are far more common.
NPSR antag – antagonists of human neuropeptide S receptor cAMP signaling | Potency, µM (series often up to 38.3 µM), for the others: at the top dose activity change, negative = inhibition, usual class: inhibitors | CHO-NPSR cells, cAMP TR-FRET, antagonist mode | Q6W5P4 | 1% of 220,000 active; note: % is set by controls: 0 for no effect and ±100 for the full control effect; nearly all actives have a fitted effect of over 50% in size
Target sequence (Q6W5P4 whole entry, looked up): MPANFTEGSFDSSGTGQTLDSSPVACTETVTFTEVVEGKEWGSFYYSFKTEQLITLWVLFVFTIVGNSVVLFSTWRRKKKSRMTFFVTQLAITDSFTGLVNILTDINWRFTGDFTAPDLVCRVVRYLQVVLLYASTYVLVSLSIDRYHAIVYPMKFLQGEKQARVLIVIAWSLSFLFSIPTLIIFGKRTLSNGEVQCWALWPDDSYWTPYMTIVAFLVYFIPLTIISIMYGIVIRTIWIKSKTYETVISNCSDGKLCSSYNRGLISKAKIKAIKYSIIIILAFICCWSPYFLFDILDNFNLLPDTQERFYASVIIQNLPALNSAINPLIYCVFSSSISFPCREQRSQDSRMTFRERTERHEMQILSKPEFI
Epigenetic reg – epigenetic control regulation, reporter derepression; murine LDR cells, GFP reporter derepression, 30 h; Potency, µM (top dose mostly 53.9 µM), for the others: at the top dose GFP activation, hits mostly activators; 0.2% of 280,000 active; AID 1865; note: % of control where 0% means no effect; nearly all actives have a fitted effect of over 60% in size
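Reporter derepression read as number of fluorescent GFP-positive objects, 20-120 um in size, counted by laser-scanning cytometer. Mouse LDR line with an epigenetically silenced CMV-GFP locus; compound incubation 30 h, 37 C.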
Sfp inh – blocks B. subtilis Sfp PPTase activity | Biochemical Sfp PPTase activity, qHTS | Potency, µM, for the others: largest response in the series, negative = inhibition, actives largely listed as inhibitors | AID 1490 | 3.5% of 310,000 active | Q9F4F7;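 note: the enzyme is Sfp with the accession as filed and its product quenches rhodamine fluorescence; 0% = enzyme reaction without inhibitor and -100% = no enzyme wells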
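With Hepes-Na pH 7.6 buffer containing 10 mM MgCl2, Sfp (15 nM) modified BHQ-2-YbbR (12.5 uM) using rhodamine-CoA (5 uM). Two reads 30 minutes apart at 525/598 nm yielded each well's rate.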
IMPase Li inh – membrane-permeable IMPase blocker, potentiated with lithium. 0.35% of 210,000 active. Potency, µM (highest dose often 59.4 µM), inactives show top-dose activity, negative = IMPase inhibition, usual class: inhibitors. CHO-M1 cells, IP1 TR-FRET (IP-One), carbachol + lithium. AID 1457;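 note: IP1 builds up when IMPase is blocked and the TR-FRET signal falls; plate controls were basal vehicle for no effect and high inhibitor control for full effect; nearly all actives have a fitted effect of over 50% in size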
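CHO-M1, 2000 cells/well, 16–30 h culture; cpd + low Li+, 30 min 37C; lysis with d2-IP1/Eu-anti-IP1 Ab, 10 min RT; TR-FRET 665/620 ratio and 620 channel; AC50 via Hill.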
KAT2A inh – inhibitors of human GCN5L2 histone acetyltransferase; AID 504327; 0.21% of 390,000 active; Potency, µM (doses to about 58.9 µM), for inactives: at the top dose activity change, negative = inhibition, usual class: inhibitors; GCN5L2 HAT assay, ThioGlo1 CoA-SH fluorescence; note: % is set by controls: 0 for no effect and ±100 for the full control effect
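Compounds, pin-transferred from DMSO stocks, meet 20nM GCN5L2 for 15 min before the reaction begins with H3(1-25) peptide (75uM) and acetyl-CoA (70uM). Thiol-reactive ThioGlo1 reports CoA release over 20 min at room temperature.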
JMJD2E inh – inhibitors of human JMJD2E histone demethylase; 1.6% of 230,000 active; Potency, µM (doses to about 57.1 µM), for the others: at the highest dose activity change, negative = inhibition, hits mostly inhibitors; JMJD2E catalytic domain, FDH-coupled NADH fluorescence (FDH is formaldehyde dehydrogenase);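 note: 0% = wells with enzyme and -100% = buffer wells without enzyme; nearly all actives have a fitted effect of over 50% in size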
Target sequence (B2RXH2 1-337 limits assumed): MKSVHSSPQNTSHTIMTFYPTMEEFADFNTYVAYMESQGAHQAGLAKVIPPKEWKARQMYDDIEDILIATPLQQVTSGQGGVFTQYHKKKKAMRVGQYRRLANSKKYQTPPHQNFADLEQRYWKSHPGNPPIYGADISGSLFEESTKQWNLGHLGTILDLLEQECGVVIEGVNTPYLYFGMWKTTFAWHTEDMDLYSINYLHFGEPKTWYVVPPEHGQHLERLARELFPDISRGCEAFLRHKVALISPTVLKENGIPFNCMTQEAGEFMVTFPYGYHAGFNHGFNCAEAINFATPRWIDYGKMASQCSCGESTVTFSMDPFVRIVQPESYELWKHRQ
An asterisk follows results filed as active; ? = inconclusive; . = no result given; ! = repeats disagree; [ ] = another dose, or the depositor's remark. Unless noted, calls come from the whole dose curve; as a rule, active = well fitted curve in the direction sought with a large enough effect; inconclusive = small, poorly fitted or top-dose-only effect, or another doubt; inactive = no such curve, though single readings can be large; an effect the other way counts as inactive or inconclusive. Potency is the fitted concentration of half-maximal effect.

SMILES | NPSR antag | Epigenetic reg | Sfp inh | IMPase Li inh | KAT2A inh | JMJD2E inh
S=c1[nH]nc(-c2ccccn2)n1/N=C/c1ccc(Cl)cc1 | 19% | 0% | 11% | . | -6% | 5%
COc1cccc(Cn2c(=O)c(-c3ccc(Cl)cc3)nc3cnc(N4CCNCC4)nc32)c1 | . | . | 40µM* | 13% | -29% | .
COc1ccc(C(=O)N2c3ccc(C)cc3C(C)(c3ccccc3)CC2(C)C)cc1 (stereo unspecified) | . | -2% | . | . | -3% | .
Cc1ccc(C(=O)NC(=S)Nc2cccnc2Cl)cc1 | . | . | 56µM* | . | 0% | .
CCOC(=O)c1sc(=NC(=O)c2ccc(OC(C)C)cc2)n(C)c1C | 5µM* | 4% | 8% | ? | 2% | -29%
COc1ccc2c(=O)c3c(=O)n(Cc4ccco4)c(-c4cc(OC)c(OC)c(OC)c4)nc3oc2c1 | -8% | -1% | ? | 7% | -4% | -19%
Cc1ccc2c(c1)[nH]c1c(=O)n(CCC3=CCCCC3)cnc12 | 8%[46.1 µM] | 0% | 29% | 4%[38.3 µM] | 2.5µM* | 1%
O=C(CSc1ncnc2c1oc1ccccc12)NC1CCCCC1 | ? | 0% | 6% | 11µM* | 2% | -5%
Cn1cccc1C(=O)C(=O)Nc1cc(Cl)cc(Cl)c1 | -14%[46.1 µM] | -1% | 3% | 14µM* | 0% | 3%
CCCCC[C@H](O)/C=C/[C@@H]1[C@@H](C/C=C\CCCC(=O)OC)[C@@H](O)C[C@H]1O | 16% | 1% | 25µM* | 7% | -6% | 4µM*
CCc1ccc(Oc2c(C(F)(F)F)oc3c(CN4CCN(C)CC4)c(O)ccc3c2=O)cc1 | . | -1% | . | . | -5% | .
O=C1NC(=S)S/C1=C1\Sc2ccccc2N1CCCS(=O)(=O)O | -11%[46.1 µM] | 0% | 25µM* | 35%[38.3 µM] | -9% | -7%
CCOC(=O)C1=C(C)N=c2s/c(=C\c3cc(OC)c(OC)c(OC)c3)c(=O)n2C1/C=C/c1ccccc1 (stereo unspecified) | -6% | 4% | 5% | 6% | -1% | 14%
C[Si](C)(C)Cl | . | . | . | 7% | . | .
O=C(CCCN1C(=O)/C(=C/c2ccco2)SC1=S)Nc1ccccc1C(=O)O | -23% | 0% | 50µM* | . | -25% | ?
COc1ccc(C(=O)CSc2ncn[nH]2)cc1OC | -17%[46.1 µM] | -2% | -10% | -9%[38.3 µM] | 0% | ?
COc1ccccc1NS(=O)(=O)c1cc(NC(=O)C(C)C)ccc1N1CCCCC1 | -49% | 0% | 40µM* | 4% | -8% | -22%
CS(=O)(=O)N1N=C(c2cccs2)CC1c1ccco1 (stereo unspecified) | -10% | 0% | 10µM* | 3% | -1% | ?
O=C(CCc1ccccc1)NNC(=O)CCc1ccccc1 | . | . | 5% | . | -3% | .
O=C1CC(=O)N(Cc2ccco2)C(=S)N1 | 12%[46.1 µM] | 1% | 22µM* | 17%[38.3 µM] | 18µM* | ?
O=C(CCc1ccccc1)NN1C(=O)C2C3C=CC(O3)C2C1=O (stereo unspecified) | 23% | -3% | 10µM* | -6% | 4% | -10%
Cc1oc(-c2ccc(C(=O)NC(C)c3ccccc3)cc2)nc1CS(=O)(=O)c1ccccc1 (stereo unspecified) | . | 3% | . | . | -20% | .
C/C(=N\NC(=O)CCCCCNC(=O)c1ccccc1)c1ccccc1O | -2% | 2% | 30% | 4% | -5% | ?
Cc1ccc(N=Cc2cc(Cc3ccccc3Cl)cc([N+](=O)[O-])c2O)c(O)c1 | ? | 0% | 50µM* | -3% | ? | 18µM*
CCN(CC)c1ccc(S(=O)(=O)N2CCOCC2)cc1NC(=O)CSC(=S)N1CCCC1 | . | . | 25µM* | . | ? | .
SMILES | NPSR antag | Epigenetic reg | Sfp inh | IMPase Li inh | KAT2A inh | JMJD2E inh
O=C(C[n+]1ccc(CCSc2ccc(F)cc2)cc1)c1ccccc1 | -26% | -7% | 50µM* | 30% | -17% | ?
O=C(Nc1ccccc1)c1ccc(Cc2nc3ccccc3[nH]2)cc1 | . | -2% | . | . | . | .
CCCN1C(=O)/C(=C/c2ccc(C)o2)SC1=Nc1ccc(OC)cc1 | ? | ? | 35µM* | 17%[38.3 µM] | -1% | ?
CCOC(=O)c1ccc(S(=O)(=O)N2CCN(C3CCCC3)CC2)cc1 | -7% | 0% | 18µM* | 7% | 2% | -7%
Cc1nc(NCc2ccccc2)c2nc(-c3ccccc3)n(CCN3CCCC3)c2n1 | . | 1% | 7% | 3% | . | ?
O=C(NCc1ccco1)c1sc(=S)n2c1[nH]c(=O)c1ccccc12 | -10%[46.1 µM] | 1% | 45µM* | . | -17% | 2%
COc1ncc2nc(-c3ccccc3)c(=O)n(-c3ccccc3)c2n1 | . | . | 18% | 7% | -7% | .
NNC(=S)NC1CCS(=O)(=O)C1 (stereo unspecified) | 11% | 3% | 8.9µM* | . | 0% | -26%
Cc1ccc(C(=O)Nc2ccc(Cl)c(-c3nc4ncccc4o3)c2)c(C)c1 | . | 1% | . | . | -4% | .
O=C(Nc1cc(S(=O)(=O)N2CCOCC2)ccc1O)c1ccc2c(c1)S(=O)(=O)c1ccccc1C2=O | -9% | 0% | 20µM* | 14% | 3% | -9%
Cc1cccnc1NC(=S)Nc1ccc(Cl)c(Cl)c1 | 51% | -2% | 14µM* | 2% | 18% | -26%
Cc1nc2ncccn2c1-c1csc(Nc2ccc(N(C)C)cc2)n1 | 4% | 10% | ? | 30% | 0% | -13%
C=CCn1c(O)c(N=Nc2ccccc2O)c2ccccc21 | . | . | . | . | -17% | .
Cc1nn(-c2nc3ccccc3[nH]2)c(=O)c2ccccc12 | -12% | 0% | 19% | 9% | -4% | -2%
CC(C)C[C@H](NC(=O)c1nc[nH]c1C(=O)NCCCCCNC(=O)OC(C)(C)C)C(=O)OC(C)(C)C | ? | 0% | 39% | 18% | -22% | 1%
